This passage reports survival results from PubChem BioAssay AID463173 (ICCB-Longwood Screening Facility, Harvard Medical School, 2010).

Hit rate of the full screen: of about 52,000 compounds, about 4,300 (8.3%) were called active. What follows is part of a selection rich in actives, with near analogues and random picks from the rest. Values without a mark were called inactive. No stated cut-off is given here; in the data, active means survival mostly below about 52% (no sharp cut-off); inactive means mostly above about 56%.

The assay concerns DeltatarO mutant. Put plainly: growth inhibition of S. aureus wild type versus tarO mutant, primary screen, teichoic acid synthesis inhibitors, RN4220, OD600 (AID 463173). Particulars: OD600, 18 h, stronger effect = lower value, screened at 18.75 µg/mL (by protocol).
For the compound `CCOc1ccc(-c2cc(C(=O)NCc3ccc(C)cc3)c3ccccc3n2)cc1`, the survival is 87%. For the compound `CCOC(=O)c1cnc2c(ccc3ccccc32)c1Nc1ccc(N(C)C)cc1`, the survival was 0% (active). For `COc1cc2c(C(=O)N(C)c3cc(Cl)ccc3OC)cn(CC(C)C)c(=O)c2cc1OC`, the survival was 48% (active). For `CCOc1ccc2nc3c(cc2c1)CN(CCO)C(=Nc1cccc(OC)c1)S3`, the survival was 47% (active). As to `Cc1ccc(C)c(NC(=O)Cn2c(=O)n(Cc3ccccc3)c(=O)c3oc4ccccc4c32)c1`, the survival was 62%. For `CCC(=O)N1c2ccccc2CC1C(=O)NCc1cccc(OC)c1OC` (stereo not given) the value was 84%; for `CCC(Nc1ccc(-c2nc(-c3ccco3)no2)cc1[N+](=O)[O-])c1ccccc1` (stereo not given), 53%; for `Cc1cc(C)cc(NC(=O)C2CCCN2S(=O)(=O)c2ccc3c(c2)CCCC(=O)N3)c1` (stereo not given), 83%. As to `CCOC(=O)c1cc(OC(=O)c2ccc(OC)c(OC)c2)n(-c2ccccc2)n1`, the survival is 67%. For `O=C(OCc1ccccc1)c1ccc(-c2nnn(Cc3ccccc3F)n2)cc1` the value was 98%; for `Cc1ccc(Cl)cc1NC(=O)C(C)n1nnc2sc(-c3ccccc3)cc2c1=O` (stereo not given), 59%. In the case of `COc1ccc(C)cc1NC(=O)N1CCC(CN2CCC(C)CC2)CC1`, the survival is 91%.

For `Cc1nn(C(=O)c2ccc(Cl)cc2)c(C)c1S(=O)(=O)N1CCOCC1`, the survival is 91%. Consider `COc1ccc(N2CCN(C(=O)c3ccc4c(c3)N(Cc3cccc(Cl)c3)C(=O)c3ccccc3S4(=O)=O)CC2)cc1`, for which the survival was 83%.

Consider `CCOc1ccccc1Nc1ncnc2c1cnn2-c1ccc(C)cc1`, for which the survival is 87%.

As for `Cc1ccc(-c2noc(CN(C3CCCCC3)S(=O)(=O)c3ccc(F)cc3)n2)cc1`, the survival was 78%. For `COc1ccccc1CNC(=O)C1CCCN(S(=O)(=O)c2ccc3c(c2)CCCN3C(C)=O)C1` (stereo not given) the value was 52% (active); for `Cc1ccc(Sc2c(C)nn(C(=O)COc3ccccc3)c2C)cc1`, 25% (active). For `CC(C)(C)c1ccc(C(=O)NCC(c2cccs2)S(=O)(=O)c2ccc(F)cc2)cc1` (stereo not given) the value was 90%; for `COCCNc1cc(N2CCN(C3CCCCC3)CC2)c2noc3c2c1C(=O)c1ccccc1-3`, 57%. As to `COc1ccc(C2(CNC(=O)C(=O)Nc3cccc(C(F)(F)F)c3)CCCC2)cc1OC`, the survival was 102%. For the compound `O=C(NCCCN1CCN(c2ccc(F)cc2)CC1)c1cc2c(s1)-c1ccccc1OC2`, the survival was 55% (active).

As to `O=C(O)CC1CCS(=O)(=O)C1` (stereo not given), the survival was 62%. For `Nc1ccc(-c2ccc(N)cc2C(F)(F)F)c(C(F)(F)F)c1` the value was 91%; for `CCCN(C(=O)c1cc2c(s1)-c1ccccc1SC2)c1ccccc1F`, 1% (active); for `Cc1cccc(OCCSc2nc3ccccc3n2CC(=O)N2CCOCC2)c1`, 44% (active).

Turning to `O=C(COc1ccccc1)Nc1ccc(C(=O)OCc2cc(=O)n3nc(C4CC4)sc3n2)cc1`, the survival is 76%. As to `COc1cccc(CNC(=O)c2ccc3c(c2)N(C)C(=O)C2CCCCN32)c1` (stereo not given), the survival is 72%. `COc1ccc(NC(=O)CN(c2ccccc2OC)S(C)(=O)=O)c(OC)c1`: the survival is 75%. For `O=C1CCc2cc(S(=O)(=O)NCc3ccc(Cl)cc3)cc3c2N1CC3` the value was 77%. As to `Cc1ccc(C(=O)Nc2cccc3cccnc23)cc1Cl`, the survival is 72%. As for `CCOc1ccc(N(CC)S(=O)(=O)N2CCCC(C(=O)Nc3ccc(NC(C)=O)cc3)C2)cc1` (stereo not given), the survival was 84%. As for `Cc1cccc(NC(=O)C2CCC(CNS(=O)(=O)c3ccc(Br)s3)CC2)c1` (stereo not given), the survival was 52% (active).

As for `O=C(NCCCc1nc2ccccc2n1Cc1ccc(Cl)cc1)c1ccco1`, the survival is 105%. `Cc1cc2c(cc1NS(=O)(=O)c1ccc(NC(=O)CC(C)C)cc1)n(C)c(=O)c(=O)n2C`: the survival was 86%. For `O=S(=O)(c1ccc(Cl)cc1)c1nc(-c2ccccc2Br)oc1N1CCOCC1` the value was 59%. `CCCN1CCc2nc(N3CCN(c4ncccn4)CC3)ncc2C1`: the survival is 75%.

Regarding `O=C(COC(=O)c1ccco1)Nc1cccc2ccccc12`, the survival was 97%. For `COc1cccc(-c2noc(-c3cc(C(C)C)[nH]n3)n2)c1OC`, the survival was 73%. Take `O=C(Nc1ccc(F)cc1)C1CCN(c2nc3ccccc3nc2C(F)(F)F)CC1`: the survival was 118%. In the case of `Cc1cccc(-c2nn3c(=O)cc(CN4CCN(C(=O)c5ccccc5Br)CC4)nc3s2)c1`, the survival was 100%. With `c1ccc2c(c1)nc1n2CCC1`, the survival is 96%. As to `COC(=O)c1ccc(C(=O)OC)c(NC(=O)c2c(-c3ccccc3)c(-c3ccccc3)nn(C)c2=O)c1`, the survival is 60%. For `CCc1ccc(S(=O)(=O)c2nnn3c2nc(N2CCOCC2)c2sccc23)cc1` the value was 83%; for `CCOC(=O)c1ccc(NC(=O)Cc2coc3cc(C)cc(C)c23)cc1`, 60%. In the case of `COc1cccc(NC(=O)CC(C)S(=O)(=O)c2ccc3c(c2)NC(=O)CO3)c1` (stereo not given), the survival was 115%. For `CCOc1ccc(NS(=O)(=O)c2ccc3c4c(cccc24)C(=O)N3)cc1` the value was 83%. Turning to `O=c1[nH]c(SCc2ccccc2)nc2c1CCCC2`, the survival is 57%. Take `Cc1cc(=O)n(CC(=O)Nc2cccc([N+](=O)[O-])c2)c(-n2nc(C)cc2C)n1`: the survival was 95%.

On to `O=C(CC1N=C2c3ccccc3N=C(SCC(=O)Nc3ccccc3F)N2C1=O)NCc1ccc2c(c1)OCO2` (stereo not given), for which the survival was 73%. As for `O=c1c2sccc2n(Cc2cc(=O)n3ccccc3n2)c(=O)n1-c1cc(F)ccc1F`, the survival is 69%.

Regarding `CCN(CC)c1cc(C)c2cc(NC(=O)c3ccccc3OC)ccc2n1`, the survival is 7% (active). Turning to `O=C(c1ccc(F)cc1)n1nc(-c2ccccc2)nc1NCc1ccco1`, the survival is 18% (active). For `COc1ccc(CSc2nc3ccncc3n2CC(=O)Nc2ccc(C)c(F)c2)cc1` the value was 85%; for `COc1cccc(-c2cc(C(=O)Nc3ccc(F)cc3)[nH]n2)c1`, 73%. `Cc1ccc(N(C)C(=O)CC(C)S(=O)(=O)c2ccc3c(c2)NC(=O)CO3)cc1` (stereo not given): the survival was 120%.

Take `Cc1oc(-c2cccc(Cl)c2)nc1CS(=O)(=O)CC(=O)NCc1ccccc1Cl`: the survival is 49%.

With `Cc1cccc(NC(=O)CSc2cn(CC(=O)N3CCOCC3)c3ccccc23)c1`, the survival was 82%. Regarding `CCc1ccc(CN(Cc2ccco2)c2cnc(S(C)(=O)=O)nc2C(=O)Nc2c(C)cccc2C)cc1`, the survival was 36% (active). For `Cc1cccc(NC(=O)NC2COc3ccccc3C2)c1C` (stereo not given) the value was 69%; for `CCOc1ccc(NC(=O)CC2C(=O)N(c3cccc(C)c3)C(=O)N2Cc2ccco2)cc1` (stereo not given), 83%.

On to `COC(=O)c1c(SCC(=O)Nc2cccc(C(F)(F)F)c2)[nH]c2ccccc2c1=O`, for which the survival is 82%.

Take `CC(C)(C)c1ccc(OCC(=O)N(Cc2ccco2)Cc2ccccc2F)cc1`: the survival is 78%. In the case of `Cc1c(Cl)cccc1NC(=O)CCOc1ccccc1`, the survival was 142%.

`CCc1ccccc1N1CC(c2nc3ccccc3n2CCCCOc2ccccc2)CC1=O` (stereo not given): the survival is 54%. Regarding `CCn1c(COc2ccc(Cl)cc2Cl)nc2ccccc21`, the survival is 57%. For `COc1cccc(-c2nc3c(C#N)c[nH]n3c2NC2CCC(C)CC2)c1` (stereo not given) the value was 29% (active). Consider `CCc1ccc(C2=NN(CCC(=O)NCCc3ccc(Cl)cc3)C(=O)CC2)cc1`, for which the survival is 128%.

As to `CCOC(=O)c1cc(-c2ccccc2)n(CCC(=O)Nc2cc(C)cc(C)c2)c1C`, the survival is 99%. Regarding `CCOc1ccc(CCNC(=O)CCCc2cc(-c3ccc(OCC)cc3)on2)cc1`, the survival was 92%. With `COC(=O)c1sc(N2C(=O)c3oc4cc(C)c(C)cc4c(=O)c3C2c2ccccc2F)nc1C` (stereo not given), the survival is 70%. For `Cc1ccc(CNS(=O)(=O)c2cc3c(cc2C)NC(=O)CO3)cc1`, the survival was 79%. In the case of `Cc1ccc(-c2nc3cc(NC(=O)c4cc5ccccc5o4)ccc3o2)cc1Cl`, the survival was 139%. For `O=C1c2[nH]nc(-c3ccccc3O)c2C(c2ccc(F)cc2)N1CCO` (stereo not given) the value was 78%; for `Cc1noc(-c2ccc(NCc3ccccc3)c([N+](=O)[O-])c2)n1`, 66%. With `COc1ccccc1-c1cc2nc(C)c(CCC(=O)NCCc3ccc(SC)cc3)c(C)n2n1`, the survival was 81%. For the compound `Cc1cccc(NS(=O)(=O)c2ccc(Cl)c(C(=O)Nc3ccccc3C)c2)c1`, the survival was 71%. As to `COC(=O)c1ccc(NC(=O)CSc2ccc(-c3cccs3)nn2)cc1`, the survival was 85%. For `COc1ccc(-c2ccc(CCC(=O)O)n2CC(=O)Nc2cccc(Cl)c2C)cc1`, the survival was 46%. For the compound `CCC(C)NC(=O)CSc1nc2c(sc3ccccc32)c(=O)n1CCc1ccc(OC)c(OC)c1` (stereo not given), the survival was 66%. As to `COC(=O)c1scc(-c2ccc(C)cc2)c1S(=O)(=O)Nc1cccc(Cl)c1C`, the survival is 101%. In the case of `Cc1ccc(CNC(=O)Cn2cc(C(=O)c3ccc(F)cc3)c(=O)c3ccc(C)nc32)cc1`, the survival is 52% (active). On to `Cc1ccc2cc3cc(C(=O)N4CCN(c5ccc(Cl)cc5)CC4)oc3nc2c1`, for which the survival was 85%.

On to `Cc1ccc(CSc2nc(-c3cccs3)ccc2C#N)cc1`, for which the survival is 25% (active). In the case of `COc1ccc(-c2nnn3c2nc(N2CCCC(C)C2)c2ccccc23)cc1` (stereo not given), the survival was -3% (active). Consider `O=C(CCC(=O)N1CC2CCCN2c2ccccc21)NCc1ccccc1` (stereo not given), for which the survival was 74%. Take `Cc1cccc(C)c1NC(=O)Cn1c(=O)n(CCC(=O)NCc2ccc3c(c2)OCO3)c(=O)c2sccc21`: the survival was 90%. In the case of `Cc1cc(Nc2cccc(Cl)c2)nc2ccc(NC(=O)c3cccc(N(C)C)c3)cc12`, the survival is 106%. `CCCCN(C)CCCNC(=O)c1cc(-c2ccc(Br)s2)nc2ccccc12`: the survival was 33%. Regarding `COc1cccc(C(C(=O)NCc2ccccc2)N(C(=O)Cn2nnc3ccccc32)c2cccc(C(C)=O)c2)c1` (stereo not given), the survival was 44% (active). In the case of `COc1ccc(OCC(=O)Nc2ccc(-c3nc4cc(Cl)ccc4o3)cc2)cc1`, the survival is 134%. For the compound `Cc1ccc(-n2ncc(C(=O)NCCN3CCc4ccccc4C3)c2C2CCNCC2)cc1C`, the survival is 95%. For `Cc1c(Cl)cccc1NC(=O)CSc1nc2ncccc2o1` the value was 6% (active); for `O=C(Cn1cc(C(=O)c2ccco2)c2ccccc21)Nc1ccc(Br)cc1`, 88%; for `Cc1c(C(=O)OCc2ccccc2)[nH]c2c1C(=O)CC(c1ccc(C(C)(C)C)cc1)C2` (stereo not given), 91%.
